Hit rate of the full screen: of about 370,000 compounds, about 5,400 (1.5%) were called active. The sample holds actives, similar compounds and a random draw of the others, so the mix is not that of the screen. Unmarked numbers belong to inactive results.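 How the source made its calls: active means activation above the mean of all tested compounds plus 3 SD (cut at about 5.5% in these data); inactive means the rest.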

The experiment relates to DAF-12 nuclear receptor (Haemonchus contortus). In words: H. contortus DAF-12 nuclear receptor activators, primary screen, cell-based, luminescence, HEK293, lit1-tk-luc reporter (AID 652067).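 Further: 100% = response to 3 µM Δ7-dafachronic acid high control.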 The note with it: HEK293 hcDAF-12 lit1-tk-luc reporter, at 6.8 µM, hits give high values, 0% DMSO, 100% Δ7-dafachronic acid.
In the case of `CC(C)CC(=O)Nc1ccc(Cc2ccncc2)cc1`, the activation is 0.36%.

Turning to `CC(C)Oc1c(Br)cc(Br)cc1/C=N/NC(N)=S`, the activation is -4.22%.

With `Cc1cccc(NS(=O)(=O)c2cccc(C(=O)NNC(=O)c3ccccc3O)c2)c1`, the activation is -2.63%.

As to `CC(C)(C)OC(=O)NCc1cc(F)ccc1/C=C/S(=O)(=O)NCCc1ccccc1`, the activation was -0.58%.

Regarding `O=C(N1CCOCC1)N(Cc1ccccc1)c1ccccn1`, the activation is -1.16%.

Take `Cc1c[nH]c2cccc(-c3ccc(Cl)cc3)c12`: the activation was 2.81%.

Turning to `CCOC(=O)[C@]12CCCCC/C=C\1N(Cc1ccc(OC)cc1)C(=O)[C@H]2CC(=O)NCCCN1CCCC1=O`, the activation is -0.09%.

With `Cc1ccc(-c2nc(C3CCCN(S(=O)(=O)c4ccc(Br)s4)C3)no2)cc1` (stereo unspecified), the activation is -1.74%.

As to `Cc1ccc(S(=O)(=O)Nc2nc3ccccc3nc2N2CCc3ccccc3C2)cc1`, the activation was 6.92% (active).

On to `O=C(c1cc(-c2ccc(O)cc2)on1)N1CCOCC1`, for which the activation was 6.07% (active).

Regarding `COC(=O)[C@]12C[C@H](CC(=O)N3CCN(C(=O)C4CC4)CC3)C(=O)N(Cc3ccc4c(c3)OCO4)C1=C[C@H](C(C)(C)C)O[C@@H]2C`, the activation was -0.45%.

Take `Cc1cccc(C(=O)N2CCc3c([nH]c4ccccc34)C2CC(C)C)n1` (stereo unspecified): the activation was 6.78% (active).

For `C[C@H](C(=O)N(C)c1ccccc1)[C@@H](O)c1ccc2ccccc2c1`, the activation is 0.57%.

As to `COc1cccc2sc(Nc3nc(C)c(C(C)=O)s3)nc12`, the activation was 6.52% (active).

For the compound `O=C(O)CSCc1nc2ccccc2s1`, the activation was 5.6% (active).

As for `NC(N)=N/N=C/c1ccc(OCc2ccc(Cl)cc2Cl)cc1`, the activation was -1.35%.

Turning to `CC(NC(=O)C(=O)N/N=C/c1ccc(Cl)cc1)c1ccccc1` (stereo unspecified), the activation is -1.03%.

For the compound `COc1cccc(CNC(=O)[C@H]2CCCN2C(=O)[C@H]2CCCN2C(=O)c2cc(F)cc(F)c2)c1`, the activation was -1.64%.

On to `Cc1ccc(C)c(N2CCN(C(=O)CCc3nc(-c4cccc(C(F)(F)F)c4)no3)CC2)c1`, for which the activation was 6.2% (active).

Take `CC(=O)c1cccc(NC(=O)COc2ccc(S(=O)(=O)N3CCOCC3)cc2)c1`: the activation was -0.45%.

In the case of `Cc1cccc2c1N(CCOc1ccccc1)C(=O)C2=O`, the activation is -2.22%.

As to `O=C(N/N=C/c1ccc(OC(=O)c2ccccc2Cl)cc1)c1ccc(O)cc1`, the activation is 5.89% (active).

With `CCc1ccc(-c2nnn(Cc3nc4ccccc4s3)n2)cc1`, the activation was 3.01%.

As to `CCCCOCC1CN(CCCC)S(=O)(=O)c2c(Oc3ccc(F)cc3)cccc2O1` (stereo unspecified), the activation is -1.09%.

For `Clc1cccc(-c2nc3nc4ccccc4nc3n2Cc2ccco2)c1`, the activation is 7.47% (active).

For `COC(=O)[C@]12C[C@H](CC(=O)NCC34CC5CC(CC(C5)C3)C4)C(=O)N(Cc3ccc(Cl)cc3Cl)C1=C[C@H](COCc1ccccc1)O[C@@H]2C`, the activation was -1.65%.

For `N#Cc1ccc(OC[C@@H](O)CN2CCC(C(O)(c3ccccc3)c3ccccc3)CC2)c(F)c1`, the activation is 0.25%.

Turning to `Cc1[nH]c2ccccc2c1CC(=O)Nc1ccc(Nc2cccnc2)c(-c2cccc(Cl)c2)c1`, the activation is 1.03%.

Take `COc1cccc(NC(=O)N(C)C[C@@H]2OCc3cn(nn3)CCCC(=O)N([C@@H](C)CO)C[C@H]2C)c1`: the activation is 1.21%.

On to `CCOc1ccc(Oc2c(Cl)cnn(-c3ccc(C)cc3)c2=O)cc1`, for which the activation was -0.82%.

Take `Cc1cc2nnc(SCC(=O)N3CCN(c4ccccc4)CC3)n2c(N)n1`: the activation is -2.55%.

On to `Cc1cc(CN(C)C(=O)c2cc(COc3ccc(C)c(C)c3)on2)n[nH]1`, for which the activation was -1.73%.

With `COC(=O)Nc1ccc(S(=O)(=O)N(C)CC(F)(F)C(F)F)cc1`, the activation was -2.07%.

In the case of `CC(=O)c1ccc(NC(=O)Cn2c(=O)oc3ccccc32)cc1`, the activation is -1.53%.

For `Cc1cc(O)c(Sc2ccccc2)c(=O)o1`, the activation was 0.75%.

`CC(C)(C)n1nc(C2CC2)c(Br)c1NC(=O)c1ccccc1F`: the activation was -0.41%.

In the case of `Cc1ccccc1NC(=O)CCOc1ccccc1`, the activation was 0.95%.

`O=C(NCc1ccc(F)cc1)C1CCN(C(=O)Nc2ccc(F)cc2)CC1`: the activation was -1.57%.

Regarding `O=C(NCc1ccco1)/C(=C/c1ccco1)NC(=O)c1ccccc1`, the activation was -0.96%.

Consider `Cc1nc(CNc2ncnc3ccc(-c4ccc5c(c4)OCO5)cc23)cs1`, for which the activation was -1.68%.

`COc1cc(SC)ccc1C(=O)Nc1nc(C)cs1`: the activation was -4.3%.

`COC(=O)C1=C(C(=O)OC)C2C=C(C(C)C)C1C(=O)C2(C)O` (stereo unspecified): the activation is -1.42%.

Consider `O=C(Nc1ccccc1)N(Cc1cccnc1)Cc1ccco1`, for which the activation is -0.9%.

Turning to `C[C@H]1[C@H](c2ccccc2)Oc2cc(Br)ccc2S(=O)(=O)N1Cc1cccc(F)c1`, the activation is -0.73%.

In the case of `CCOC(=O)N1CCN(C(=O)C[C@H]2C[C@@]3(C(=O)OC)C(=C[C@H](C(C)(C)C)O[C@@H]3C)N(Cc3ccc(Cl)cc3Cl)C2=O)CC1`, the activation was -1.96%.

Take `O=C(CSc1nc2ccccc2s1)NN=Cc1ccc(O)cc1O`: the activation was -0.04%.

In the case of `Cc1ccnc(N2C(=O)c3ccc([N+](=O)[O-])cc3C2=O)c1`, the activation was -1.07%.

In the case of `CCc1ccc(CNC(=O)CCc2nc(-c3cccs3)no2)cc1`, the activation was 0.59%.

For `O=C(NCCc1csc(-c2ccccc2)n1)c1ccccc1F`, the activation is -1.62%.

For the compound `CN1CCN(CCNC(=O)Nc2ccccc2[N+](=O)[O-])CC1`, the activation was -0.05%.

With `c1ccc(-c2c[nH]c(-c3ccccc3)c2)cc1`, the activation is 2.47%.

`Cc1cc(=O)oc(C)c1C(=O)NCCN(C)Cc1ccccc1`: the activation is -0.39%.

As to `O=C(N/N=C/c1cc([N+](=O)[O-])ccc1O)/C(=C\c1cccs1)NC(=O)c1ccccc1`, the activation was 2.67%.

Turning to `CSCCC(NC(=O)c1ccco1)C(=O)Nc1cc(C)ccn1` (stereo unspecified), the activation is 5.45%.

For the compound `COC(=O)CC1CCc2cc(C)cc(C(CC(C)C)NC(=O)[C@H](CC(C)C)NC(=O)OCc3ccccc3)c2O1` (stereo partly specified), the activation is -1.44%.

Turning to `CCn1c(SCC(=O)Nc2ccc3c(c2)OCCO3)nnc1C(C)C`, the activation is -0.69%.

For `O=C(NC(Cc1ccccc1)C(=O)O)/C(=C\c1ccccc1)NC(=O)c1ccco1` (stereo unspecified), the activation was -0.54%.

Take `Fc1ccc(-c2ccc(CNCc3ccccn3)o2)cc1Cl`: the activation was 0.05%.

Turning to `Cc1cccc(NC(=O)Nc2ccc3c(c2)OCO3)n1`, the activation is 8.33% (active).

On to `CCN(CC)C(=O)CC[C@@H]1CC[C@]2(CCCN(S(=O)(=O)C3CCCCC3)C2)O1`, for which the activation is -3.16%.

Consider `Cc1ccc(NC(=O)c2cc(C)nn2-c2ccccc2)c(C)c1`, for which the activation was -2.18%.

Consider `COc1ccc(-c2cc3n(n2)CCc2nc4ccccc4n2-3)cc1`, for which the activation is 2.18%.

With `Cc1ccccc1NC(=O)COC(=O)c1ccc(Sc2ncn[nH]2)c([N+](=O)[O-])c1`, the activation was 0.06%.

`COc1ccccc1C(=O)NCc1nnc(SC(C)C(=O)Nc2nccs2)n1C` (stereo unspecified): the activation was 6.99% (active).

Turning to `Cc1cccc(C)c1NC(=O)C(c1cccc2ccccc12)n1c(=O)c(-c2ccco2)nc2ccccc21` (stereo unspecified), the activation is 2.42%.

`CN(CC(=O)Nc1cccc(F)c1)C(=O)C1CC(=O)N(CCc2ccccc2)C1` (stereo unspecified): the activation is 6.61% (active).

As to `CC(=O)Nc1ccc(C(=O)CSc2nc3ccc(C)cc3[nH]2)cc1`, the activation is 4.98%.

Consider `CC(Oc1ccccc1)C(=O)NN1Cc2ccccc2C1=N` (stereo unspecified), for which the activation was -1.32%.

Consider `COC(=O)[C@]12C[C@H](CC(=O)NCCC(C)C)C(=O)N(CCc3ccc(OC)c(OC)c3)C1=C[C@H](C(C)(C)C)O[C@@H]2C`, for which the activation was -0.99%.

For the compound `COc1cccc(/C=C/C(=O)Nc2ccc3c(c2)OCCO3)c1`, the activation was 3.26%.

For `CCCNC(=O)Nc1ccc2c(c1)C(=O)N(C)[C@H]1CC[C@H](CC(=O)NCC3CCCCC3)O[C@@H]1CO2`, the activation is 1.19%.

With `O=C(COC(=O)c1ccccn1)Nc1cccc2ccccc12`, the activation is -0.09%.

Take `COc1ccc(OCc2cc(C(=O)N3CCCC3)no2)c2ccccc12`: the activation is 10.3% (active).

As for `CC(C)CNc1cccc2c1S(=O)(=O)N[C@H](C)CO2`, the activation is -1.2%.

Turning to `CC(=O)O[C@@]1(C(C)=O)CCC2[C@H]3C=C(C)C4=CC(=O)CC[C@@]4(C)C3CC[C@]21C` (stereo partly specified), the activation was -1.02%.

On to `Cc1cnc(NC(=O)c2ccccn2)s1`, for which the activation is 5.94% (active).

On to `COCCCNc1nc2ccccc2nc1NS(=O)(=O)c1ccc(F)cc1`, for which the activation was 4.77%.

Regarding `COc1ccc(-n2c(SCC(=O)Nc3ccc4cn[nH]c4c3)nnc2-c2cccnc2)cc1`, the activation is -1.7%.

With `CCCc1cc(C(=O)Nc2ccc(Cl)cn2)cs1`, the activation was 7.31% (active).

As for `O=C(/C=C/c1cnc2ccccc2n1)NC1CCCCCC1`, the activation was 8.85% (active).

Take `COC(=O)c1c(-c2ccc(OC)cc2)c2c(c3c4cc(OC)ccc4n(S(=O)(=O)c4ccc(F)cc4)c13)C(=O)N(C)C2`: the activation is -2.09%.

`CC(C)[C@@H](C)/C=C/[C@@H](C)[C@H]1CC[C@@H]2[C@]1(C)CCC1[C@]23C=C[C@]2(C[C@@H](O)CC[C@]12C)N(c1ccc([N+](=O)[O-])cn1)O3` (stereo partly specified): the activation is -0.59%.

For the compound `COc1cc(OC)cc(-c2nc(=S)n3ccsc3n2)c1`, the activation is 1.3%.

As to `COc1ccc(-c2cc(C(=O)NC(Cc3c[nH]c4ccccc34)C(=O)O)c(C)o2)cc1OC` (stereo unspecified), the activation was 6.3% (active).

Regarding `COC(=O)C1=NN(c2ccccc2)C2C(=O)N(c3ccccc3OC)C(=O)C12` (stereo unspecified), the activation was 9.57% (active).

In the case of `Cc1cccc(/C(N)=N/OC(=O)c2ccccc2Cl)c1`, the activation is 10.8% (active).

For `O=C1[C@@H](c2ccccc2)[C@@H](c2ccccc2)N1c1ccccc1`, the activation is -1.98%.

Consider `CN(C)S(=O)(=O)c1cccc(C(=O)N/N=C\c2ccco2)c1`, for which the activation was 0.08%.

For `CCCOc1ccc(NC(=O)CC2C(=O)N(C)C(=S)N2Cc2ccc3c(c2)OCO3)cc1` (stereo unspecified), the activation was -1.25%.

`Cc1ccc(C(=O)NCC(=O)O)s1`: the activation is -0.44%.

In the case of `COc1ccc([C@H]2OC(=O)C[C@H]2C(=O)N2CCN(c3ccccc3F)CC2)cc1OC`, the activation was -0.81%.

Values taken from PubChem BioAssay AID652067 (The Scripps Research Institute Molecular Screening Center, 2013).
